Measured values published in PubChem BioAssay AID1645860 (Buhrlage Lab, Dana-Farber Cancer Institute and Novartis …, 2021).
Out of some 47,000 compounds screened, about 2,500 (5.3%) were called active. This excerpt belongs to a sample that is enriched for actives. Values without a mark were called inactive. No stated cut-off is given here; in the data, active means inhibition above about 30%; inactive means the rest.

Biological target: Ubiquitin carboxyl-terminal hydrolase 30 (Homo sapiens) (UniProt Q70CQ3)
Experiment: inhibitors of human USP30 deubiquitinase (AID 1645860)
Details: purified USP30, Ub-rhodamine cleavage fluorescence; at 25 µM; active compounds read high

Sequence of Ubiquitin carboxyl-terminal hydrolase 30 (Homo sapiens) (Q70CQ3 whole entry, looked up): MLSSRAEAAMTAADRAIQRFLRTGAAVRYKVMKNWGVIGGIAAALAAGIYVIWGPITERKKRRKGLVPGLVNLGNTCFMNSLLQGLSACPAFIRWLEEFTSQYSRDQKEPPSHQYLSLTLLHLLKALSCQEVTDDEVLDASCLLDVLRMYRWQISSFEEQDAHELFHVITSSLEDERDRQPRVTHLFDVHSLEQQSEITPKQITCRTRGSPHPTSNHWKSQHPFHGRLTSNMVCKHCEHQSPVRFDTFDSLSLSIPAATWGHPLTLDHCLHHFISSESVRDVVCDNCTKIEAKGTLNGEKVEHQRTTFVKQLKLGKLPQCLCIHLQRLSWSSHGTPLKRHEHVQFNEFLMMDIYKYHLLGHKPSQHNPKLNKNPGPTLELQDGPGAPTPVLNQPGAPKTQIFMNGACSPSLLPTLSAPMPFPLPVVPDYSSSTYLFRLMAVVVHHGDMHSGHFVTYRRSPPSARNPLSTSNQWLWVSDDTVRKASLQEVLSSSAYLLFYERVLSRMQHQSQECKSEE

Row | SMILES | inhibition
1 | COc1ccc(-c2nc(N(Cc3ccccc3)C(=O)CN3CCOCC3)sc2C)cc1 | -14.4%
2 | CC1CCN(C(=O)CSc2ccc3nnc(-c4cccc(F)c4)n3n2)CC1 | -0.05%
3 | Cc1cc(C2CN(C(=O)c3cn4c(C)cccc4n3)CCO2)nc(C)n1 (stereo not drawn) | 2.35%
4 | O=C(O)c1ccc(S(=O)(=O)N2CCC(Cc3ccccc3)CC2)cc1 | -5.01%
5 | CNC(=O)N1CCC(n2c(C)nc(C(=O)Nc3cccc(OC)c3)c2C)CC1 | 2.54%
6 | Cc1c(S(=O)(=O)N2CCCCC2)c(C)n(C)c1-c1nnc(C2CCC2)o1 | 3.55%
7 | COc1cc(Cl)c(NC(=O)c2cc(-c3ccccn3)n[nH]2)c(OC)c1 | 31.5% (active)
8 | Cc1ccc(Cn2c(C(=O)O)c(CNC(C)CCc3ccccc3)c3ccccc32)cc1 (stereo not drawn) | 35.8% (active)
9 | CCOc1ccc2[nH]c3c(=O)n(Cc4cccnc4)cnc3c2c1 | 22%
10 | COC(=O)c1cc(NC(=O)c2cccnc2)ccc1N1CCOCC1 | -17.6%
11 | CCN1Cc2c(C(=O)NCCC(C)C)ncn2-c2ccccc2S1(=O)=O | -4.42%
12 | CCc1nc(-c2ccc(-n3cc(C(=O)NCc4nc5ccc(C)cc5[nH]4)c(C)n3)cc2)no1 | 8.95%
13 | COc1ccccc1NC(=O)Nc1ccc(CCc2nc3ccccc3[nH]2)cc1 | -27.4%
14 | c1ccc(Cn2nnc3c(N4CCCCC4)ncnc32)cc1 | 3.44%
15 | COCCSc1ccc(-c2cccnc2)nn1 | 1.49%
16 | O=C(CSc1nccn1C1CCCCC1)Nc1ccccc1F | 24.6%
17 | Clc1cc2nc(N3CCN(c4ccccn4)CC3)c3nncn3c2cc1Cl | 36.4% (active)
18 | CC(C)C(=O)N1CCN(C(=O)Cc2ccccc2)CC2(CC(=O)N(C)C2)C1 (stereo not drawn) | 17%
19 | O=C(C1CCCCC1)N1CCN(c2ncnc3c2nnn3Cc2ccccc2)CC1 | 43.1% (active)
20 | COCCN1C(=O)CCc2cc(NS(=O)(=O)c3cc(C)cc(C)c3)ccc21 | -16.1%

Row | SMILES | inhibition
21 | CCc1cnc(N2CC[C@@H]3CN(CCC(C)C)S(=O)(=O)[C@@H]3CC2)nc1 | 27.9%
22 | COc1cc(NC(=O)c2noc3c2CCc2sccc2-3)cc(OC)c1 | 8.21%
23 | O=c1ccc(-c2nc(-c3cnccn3)no2)cn1Cc1cccc(Br)c1 | -4.12%
24 | Cc1nn(-c2ccc(F)cc2F)c2c1C(C(=O)c1cc3ccccc3o1)CC(=O)N2 (stereo not drawn) | 33.3% (active)
25 | O=C(Nc1cccc(S(=O)(=O)N2CCCCCC2)c1)c1ccc(N2CCOCC2)c([N+](=O)[O-])c1 | 47.3% (active)
26 | Cc1cc(C(=O)CSc2nnc(-c3ccc(F)cc3)n2C)c(C)n1C | -35%
27 | CSc1ccccc1NC(=O)c1ccc(N2CCCC2)nn1 | 77.3% (active)
28 | N#Cc1ccc(NC(=O)Nc2cccn(Cc3ccccc3F)c2=O)cc1 | 11.4%
29 | COc1cccc(OCC(=O)N2CC(=O)Nc3ccccc32)c1 | -14.6%
30 | CC(C)(C)OC(=O)N1CCC2(CC1)NC(=O)C1(CCCCC1)N2 | 16.4%
31 | COc1ccc2c(Sc3ccccc3)c(C(=O)NCc3ccc4c(c3)OCO4)[nH]c2c1 | 7.37%
32 | COc1ccccc1N(CC(=O)NCc1cccnc1)S(=O)(=O)c1ccc(C)cc1 | -6.24%
33 | Cc1cc(C)n(-c2ccc(C(=O)NCC(c3ccccc3)c3c[nH]c4ccccc34)cc2)n1 (stereo not drawn) | -19.5%
34 | Oc1cccc2nc3c(O)cccc3nc12 | 55.9% (active)
35 | O=C(CCCOc1ccc(F)cc1F)N1CCC(c2[nH]nc3nccnc23)CC1 | -12.7%
36 | CCCCN(c1ccccc1)S(=O)(=O)c1cccc(C(=O)OCC(=O)NCc2ccc3c(c2)OCO3)c1 | 47.1% (active)
37 | O=C(Nc1c(C(=O)N2CCOCC2)oc2ccccc12)c1ccccc1F | 10.2%
38 | Cc1ccc2c(=O)cc(CN(C)Cc3ccc(F)cc3)[nH]c2c1C | -7.81%
39 | Cc1c(C)n2c(SCC(=O)N(C)c3ccccc3)nnc2[nH]c1=O | 6.75%
40 | COc1cccc(C(=O)N[C@@H]2C[C@@H](Oc3ccccc3)[C@H](O)[C@H]2O)c1 | 26.7%

Row | SMILES | inhibition
41 | O=C(Nc1ccc(N2CCN(C3CCCC3)C2=O)nc1)c1cccnc1 | -14.2%
42 | Cc1ccc(CNC(=O)c2ccc(-c3cccnc3)nc2)cc1 | 18.3%
43 | COc1cc(Cn2cnc3c([nH]c4ccc(Br)cc43)c2=O)cc(OC)c1 | 57.3% (active)
44 | Cc1ccccc1-c1nc(-c2cn(CC(=O)Nc3ccccc3)cn2)no1 | -44.4%
45 | CN1CCc2c(sc3nc(SCCc4ccccc4)n(-c4ccccc4)c(=O)c23)C1 | -152%
46 | CCN1CCN(c2ccc(NC(=O)c3cccc(C)c3)cn2)C1=O | -23.3%
47 | CNc1nc2c(c(=O)n1C)CN(S(=O)(=O)c1ccccc1)CC2 | 11.5%
48 | O=c1c(S(=O)(=O)c2cc(F)cc(F)c2)c[nH]c2ccc(F)cc12 | -13.9%
49 | O=c1c2cnc(N3CCCCC3)nc2ccn1Cc1cccnc1 | 1.8%
50 | Cn1cc(CCNC(=O)Nc2cc(F)ccc2F)c2cccnc21 | -16.4%
51 | CC1(C)OC(=O)[C@@]2(C)N[C@]1(C)C[C@@H]2C(=O)Nc1ccc(O)cc1 | -11.1%
52 | COc1cccc(NC(=O)CSc2nc(-c3ccco3)nc3cc(=O)[nH]n23)c1 | -50.3%
53 | COc1ccc(-c2noc(C3(c4ccccc4)CCOCC3)n2)cc1 | 32.8% (active)
54 | COc1ccccc1NC(=O)C1=C(C)Nc2ncnn2C1c1ccc(C)o1 (stereo not drawn) | -6.73%
55 | Cn1cc(-c2cnc3n2CCC32CCN(S(=O)(=O)c3cccc(F)c3)CC2)cn1 | -1.9%
56 | Cc1ccc(NC(=O)Cn2c(N3CCCC3)nc(C)cc2=O)cc1 | 18.2%
57 | O=C(NCc1ccc2c(c1)OCO2)c1cc2c(s1)CS(=O)(=O)C2 | 34.4% (active)
58 | Cc1ccc2c(c1)C(c1ccc(F)cc1)N(C(=O)CC1CCCCC1)CC(=O)N2 (stereo not drawn) | 26.9%
